Bioassay records deposited in PubChem by Sanford-Burnham Center for Chemical Genomics.
CYP2C19 act – cytochrome P450 2C19 (human) activation. 96,000 tested, under 10 active. P33261. activation factor at 5 µM. recombinant CYP2C19, luciferin-H EGE luminescence; active compounds read high; 0 = fully inhibited enzyme, 1 = untreated enzyme;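 active = activation factor of at least 2 at 5 µM in the primary screen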;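 note: 0 = wells with 2.5 mM tranylcypromine and 1 = vehicle-only wells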
CYP2C19 inh – blocks human cytochrome P450 2C19 | CYP2C19 Supersomes, luciferin-H EGE luminescence, 30 min | P33261 | 96,000 compounds, 21% hits | inhibition, % at 5 µM;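 active = CYP2C19 inhibition above a set limit at 5 µM in the primary screen, cut at about 50% in these data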;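 note: plate controls were negative control wells for no effect and 2.5 mM tranylcypromine positive control for full effect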
CYP2C9 inh – inhibitors of human CYP2C9 | CYP2C9 Supersomes, luciferin-H conversion, luminescence | 96,000 compounds, 20% hits | inhibition, % at 5 µM | P11712;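 active = blocking of liver enzyme CYP2C9 beyond about 50% at 5 µM, limit read from the data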
Target sequence (P11712 whole entry, looked up): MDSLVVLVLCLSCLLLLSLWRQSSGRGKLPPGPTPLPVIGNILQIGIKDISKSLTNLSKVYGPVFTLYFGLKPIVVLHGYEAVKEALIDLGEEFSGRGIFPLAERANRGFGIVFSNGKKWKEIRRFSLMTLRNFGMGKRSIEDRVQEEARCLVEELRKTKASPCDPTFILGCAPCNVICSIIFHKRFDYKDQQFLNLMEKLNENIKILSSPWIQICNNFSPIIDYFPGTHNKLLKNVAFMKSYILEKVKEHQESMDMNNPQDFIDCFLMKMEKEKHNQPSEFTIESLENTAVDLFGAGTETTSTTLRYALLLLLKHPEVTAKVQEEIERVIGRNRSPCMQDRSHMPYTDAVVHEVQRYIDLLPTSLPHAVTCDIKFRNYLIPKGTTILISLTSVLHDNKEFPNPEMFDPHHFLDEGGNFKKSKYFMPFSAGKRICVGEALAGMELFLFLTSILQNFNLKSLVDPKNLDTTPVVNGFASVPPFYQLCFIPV
CYP2C9 activ – activators of human CYP2C9; P11712; 96,000 compounds, 1.4% hits; recombinant CYP2C9, luciferin-H conversion, luminescence; active compounds read high; factor 1 = untreated enzyme, 0 = blocked; activation factor at 5 µM;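 active = activation factor of 2 or more for CYP2C9 at a 5 µM dose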;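 note: 0 = sulfaphenazole-blocked wells and 1 = vehicle-only wells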
Numbers without * were called inactive. The list is not random: actives were taken first. Their share in the collection is about 31%.

SMILES	CYP2C19 act	CYP2C19 inh	CYP2C9 inh	CYP2C9 activ
O=C(Nc1ccccc1)c1ccc(N2CCN(c3ccccn3)CC2)c(S(=O)(=O)N2CCOCC2)c1	0.1	92.4*	90.7*	0.1
COC(=O)C1=CNC=C(C(=O)OC)C1c1ccc(Cl)cc1	0.3	74.7*	74.9*	0.3
COc1cc(CNCCc2ccc(S(N)(=O)=O)cc2)ccc1OCc1ccc(Cl)cc1	0.5	53.1*	36.2	0.6
COCCCNc1nc(SCc2ccccc2)nc2sc3c(c12)CCC3	0.7	25.3	60.9*	0.4
CCOc1ccc2nc(NC3=NC(C)(C)C=C(C)N3)nc(C)c2c1	0.5	49.1	72.5*	0.3
CCC(C)N(C(=O)Cn1nnc2ccccc21)C(C(=O)Nc1ccc(F)cc1)c1cccc(OC)c1 (stereo not drawn)	0.7	27.0	18.9	0.8
CCN(CC)CCOC(=O)c1ccc2c(c1)OCCO2	0.9	8.0	1.7	1
CN(C)c1ccc(NC(=O)Nc2cccc(Cl)c2)cc1	0.7	33.0	15.5	0.8
Cc1ccc(N=C2SCCCN2C(=O)c2ccco2)cc1Cl	0.8	20.8	12.5	0.9
O=c1cc(-c2ccccc2)[nH]c2[nH]n(-c3ccccc3)c(=O)c12	1	0.0	56.5*	0.4
CCN(CC)S(=O)(=O)c1ccc(-c2nnc(SCC(=O)Nc3nc(C)cs3)o2)cc1	0.9	6.6	46.5	0.5
CCN=C1SC(CC(=O)NC(N)=O)C(=O)N1CC (stereo not drawn)	1	3.2	-13.3	1.1
Cc1ccnc2c(N3C(=O)C4C5c6ccccc6C(c6ccccc65)C4C3=O)cccc12 (stereo not drawn)	0.6	38.2	20.5	0.8
N#Cc1c(N2CCOCC2)nc(-c2ccco2)c2c1CCCC2	0.8	21.2	67.0*	0.3
CCOC(=O)C1CCCN(C(=O)C2CCN(S(=O)(=O)c3cccs3)CC2)C1 (stereo not drawn)	0.2	75.1*	64.0*	0.4
O=C(CN1CCN(C(=O)c2cccc(F)c2)CC1)NC1CCCCC1	1	0.6	-11.6	1.1
CS(=O)(=O)N(CC(=O)N1CCCCCC1)Cc1ccc(Cl)cc1	0.1	93.4*	36.3	0.6
Cc1cccc(OCC(=O)NCC(=O)n2nc(C)cc2C)c1	0.4	60.6*	-114.3	2.1*
O=C(OCc1ccc(Cl)cc1)c1cnccn1	0.6	41.7	4.8	1
COc1ccc(OC)c(/C(O)=C/C(=O)C(=O)Nc2ccccc2OC)c1	1	3.6	-13.6	1.1
CCN(c1ccccc1)S(=O)(=O)c1ccc(OC)c(OC)c1	0.4	56.3*	-11.2	1.1
O=c1c2ccccc2nc2n1C(CSCc1ccc(Cl)cc1)CS2 (stereo not drawn)	0.2	75.2*	29.2	0.7
CCNC(=O)CN(CCc1ccccc1)S(=O)(=O)c1ccc(OC)cc1	0	96.3*	87.7*	0.1
COc1ccc(-c2c3c(=O)n(C)c(=O)n(C)c3cn2-c2cc(OC)ccc2OC)cc1	0.8	25.0	63.2*	0.4
CCOC(=O)N1CCN(C(=O)Cc2ccc(C)cc2)CC1	0.8	23.7	44.6	0.6
SMILES	CYP2C19 act	CYP2C19 inh	CYP2C9 inh	CYP2C9 activ
COc1ccc(OC(=O)c2cnn(-c3ccccc3)c2C)cc1	0.8	19.5	39.0	0.6
c1ccc2[nH]c(CN3CCN(c4ncnc5c4oc4ccccc45)CC3)nc2c1	0.6	38.3	55.0*	0.4
Cc1cc(C)c2oc(-c3ccc(C)c(NC(=S)NC(=O)c4cccs4)c3)nc2c1	0.9	7.9	26.0	0.7
O=c1cc(CO)oc(CN2CCN(CCO)CC2)c1O	0.7	29.0	14.0	0.9
CN1CCN(C(=S)NCCc2ccccc2)CC1	0.4	63.8*	-3.7	1
O=c1cc(CN2CCN(c3ccccc3)CC2)c2c(ccc3ccccc32)o1	0.7	27.2	-17.4	1.2
CCOC(=O)Nc1nc2ccccc2s1	1.1	-10.4	29.2	0.7
COc1ccc(/C(C#N)=C/c2c(-c3ccc(Cl)cc3)nc3c(C)cccn23)cc1	0.5	52.0*	57.2*	0.4
CC1(C)Cc2cccc(OCC(=O)NC3CC3)c2O1	0.6	44.6	17.6	0.8
CCC(CC)C(=O)Nc1cccc(-c2nc3ccccc3o2)c1	0.4	58.6*	65.6*	0.3
COC(=O)N/N=C(\C)c1ccccc1Br	0.7	29.1	-5.0	1.1
